Source: PubChem BioAssay (Tox21)
Where “and” joins values, the source holds several entries; their conditions need not be identical. Equal values may be shown once. Records with an inconclusive call do not appear. Some compounds were tested as several samples or in several runs, with calls that do not always agree. Calls of active or inactive are those of the source. Unless noted, the call rests on the fitted dose curve; in most records, active means well fitted curve in the direction sought with a large enough effect in the repeat runs; inconclusive means weak or mixed curves; inactive means no such curve, though single readings can be large; an effect the other way counts as inactive or inconclusive.

Experiments:
[1] = qHTS assay to identify small molecule agonists of the peroxisome proliferator-activated receptor delta (PPARd) signaling pathway - cell viability counter screen (AID 743211); further: nearly all actives have a fitted effect of over 55% in size; further: potency means the concentration at half of the fitted maximal effect
Method in brief: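 Viability was measured as CellTiter-Glo luminescence (30 min, room temperature) in the same wells as the beta-lactamase readout. GeneBLAzer PPARd UAS-bla HEK293H cells received compound after 5 h plating and were incubated 17 h at 37 C.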

[2] = target: Peroxisome proliferator-activated receptor delta (Homo sapiens) (UniProt Q03181); assay: qHTS assay to identify small molecule agonists of the peroxisome proliferator-activated receptor delta (PPARd) signaling pathway (AID 743212; calls by dose curve)
Chain of Peroxisome proliferator-activated receptor delta (Homo sapiens) (Q03181 whole entry, looked up): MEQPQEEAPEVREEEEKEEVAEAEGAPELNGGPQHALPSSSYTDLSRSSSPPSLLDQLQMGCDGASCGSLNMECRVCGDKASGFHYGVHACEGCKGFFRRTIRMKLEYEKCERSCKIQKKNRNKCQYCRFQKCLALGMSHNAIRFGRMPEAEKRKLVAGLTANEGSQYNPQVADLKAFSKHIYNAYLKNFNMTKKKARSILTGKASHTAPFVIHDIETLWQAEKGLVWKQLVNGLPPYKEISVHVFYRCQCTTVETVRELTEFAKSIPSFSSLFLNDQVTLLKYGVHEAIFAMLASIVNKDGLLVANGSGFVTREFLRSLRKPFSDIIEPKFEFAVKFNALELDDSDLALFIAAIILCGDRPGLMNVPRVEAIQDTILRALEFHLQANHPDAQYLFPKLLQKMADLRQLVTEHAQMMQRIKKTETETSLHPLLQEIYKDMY
Method in brief: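 Beta-lactamase reporter read by fluorescence (LiveBLAzer B/G FRET, 2 h, room temperature). Test agents, in DMSO, incubated at 37 C with PPARd-bla HEK293H cells.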

[3] = target: Peroxisome proliferator-activated receptor delta (Homo sapiens) (UniProt Q03181); assay: qHTS assay to identify small molecule antagonists of the peroxisome proliferator-activated receptor delta (PPARd) signaling pathway (AID 743215; active means well fitted inhibition curve with a large enough effect in the signal ratio in the repeat runs, not every such curve was filed as active; the % refers to the signal ratio;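 further: cells stimulated with agonist L165041 at 300 nM final during compound exposure; series mostly up to about 62 µM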)
Method in brief: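 Screen format: qHTS, antagonist mode. HEK293H PPARd-bla cells received compound and 300 nM L165041 (final), 17 h, 37 C. Beta-lactamase detected via FRET substrate fluorescence, 2 h, room temperature.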

[4] = target: Bile acid receptor (Homo sapiens) (UniProt Q96RI1); assay: qHTS assay to identify small molecule antagonists of the farnesoid-X-receptor (FXR) signaling pathway (AID 743217; active means well fitted inhibition curve with a large enough effect in the signal ratio in the repeat runs, not every such curve was filed as active; the % refers to the signal ratio)
Chain of Bile acid receptor (Homo sapiens) (Q96RI1 whole entry, looked up): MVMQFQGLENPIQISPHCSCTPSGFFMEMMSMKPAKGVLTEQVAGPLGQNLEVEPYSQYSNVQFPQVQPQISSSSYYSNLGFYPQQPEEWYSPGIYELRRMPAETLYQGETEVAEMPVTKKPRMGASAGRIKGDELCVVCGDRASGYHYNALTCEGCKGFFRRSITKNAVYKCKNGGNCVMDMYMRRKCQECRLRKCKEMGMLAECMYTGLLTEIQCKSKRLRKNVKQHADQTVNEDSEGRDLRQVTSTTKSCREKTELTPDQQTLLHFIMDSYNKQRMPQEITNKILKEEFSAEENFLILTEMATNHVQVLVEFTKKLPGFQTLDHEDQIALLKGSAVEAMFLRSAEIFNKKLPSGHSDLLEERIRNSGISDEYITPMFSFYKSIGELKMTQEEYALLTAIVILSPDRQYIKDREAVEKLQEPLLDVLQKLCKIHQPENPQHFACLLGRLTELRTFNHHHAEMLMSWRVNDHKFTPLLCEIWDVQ
Method in brief: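 Quantitative HTS, beta-lactamase reporter format: FXR-UAS-bla HEK 293T cells co-treated 16 h at 37 °C with compounds and 50 uM final chenodeoxycholic acid, then read by B/G FRET fluorescence.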

[5] = qHTS assay to identify small molecule agonists of the farnesoid-X-receptor (FXR) signaling pathway - cell viability counter screen (AID 743218); further: nearly all actives have a fitted effect of over 45% in size; further: potency means the concentration at half of the fitted maximal effect
Method in brief: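 Same-well cytotoxicity check on FXR-UAS-bla HEK 293T cells: 5 h attachment, 16 h compound at 37 C, CellTiter-Glo luminescence read at room temperature after 30 min.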

[6] = target: Bile acid receptor (Homo sapiens) (UniProt Q96RI1); assay: qHTS assay to identify small molecule agonists of the farnesoid-X-receptor (FXR) signaling pathway (AID 743220; active means well fitted activation curve with a large enough effect in the signal ratio in the repeat runs, not every such curve was filed as active; the % refers to the signal ratio)
Method in brief: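 FXR-UAS-bla HEK 293T cells carrying a UAS-driven beta-lactamase reporter were plated for 5 h at 37C/5% CO2, then exposed to DMSO-dissolved Tox21 10K compounds for 16 h at 37C. A LiveBLAzer B/G FRET substrate was loaded for 2 h at room temperature before fluorescence reading.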

[7] = qHTS assay to identify small molecule antagonists of the farnesoid-X-receptor (FXR) signaling pathway - cell viability counter screen (AID 743221; active means well fitted cell-killing curve with a large enough effect in the repeat runs, not every such curve was filed as active; further: nearly all actives have a fitted effect of over 50% in size; further: potency means the concentration at half of the fitted maximal effect)
Method in brief: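 Cytotoxicity counter screen run in the FXR-bla reporter wells: HEK 293T cells exposed to compound with 50 uM (final) chenodeoxycholic acid for 16 h, 37 C, then viability measured by CellTiter-Glo luminescence after 30 min, room temperature.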

[8] = target: Vitamin D3 receptor (Homo sapiens) (UniProt P11473); assay: qHTS assay to identify small molecule agonists of the vitamin D receptor (VDR) signaling pathway (AID 743222; calls by dose curve)
Chain of Vitamin D3 receptor (Homo sapiens) (P11473 whole entry, looked up): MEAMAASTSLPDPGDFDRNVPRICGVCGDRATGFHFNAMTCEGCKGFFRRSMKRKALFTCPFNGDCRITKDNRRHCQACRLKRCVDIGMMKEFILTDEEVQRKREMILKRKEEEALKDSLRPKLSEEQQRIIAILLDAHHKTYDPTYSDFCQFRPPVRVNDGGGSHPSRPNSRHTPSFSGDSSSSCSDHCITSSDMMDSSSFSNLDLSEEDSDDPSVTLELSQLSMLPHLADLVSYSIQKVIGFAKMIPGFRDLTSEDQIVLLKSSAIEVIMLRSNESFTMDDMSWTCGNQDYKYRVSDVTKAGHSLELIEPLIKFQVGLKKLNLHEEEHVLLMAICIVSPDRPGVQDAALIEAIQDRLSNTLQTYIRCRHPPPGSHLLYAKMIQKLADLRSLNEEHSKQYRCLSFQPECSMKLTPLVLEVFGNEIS
Method in brief: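 Using LiveBLAzer B/G FRET detection, agonism was scored in VDR-bla cells exposed overnight (16 h, 37C) to DMSO-dissolved compounds; substrate incubation was 2 h at room temperature.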

[9] = target: Vitamin D3 receptor (Homo sapiens) (UniProt P11473); assay: qHTS assay to identify small molecule antagonists of the vitamin D receptor (VDR) signaling pathway (AID 743223; active means well fitted inhibition curve with a large enough effect in the signal ratio in the repeat runs, not every such curve was filed as active; the % refers to the signal ratio; further: potency means the concentration at half of the fitted maximal effect)
Method in brief: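 Antagonist mode: compound added to VDR-bla cells alongside agonist 1alpha,25-dihydroxyvitamin D3 (3 nM final), incubation 16 h at 37C. Read-out is LiveBLAzer FRET fluorescence, 2 h at room temperature.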

[10] = qHTS assay to identify small molecule agonists of the vitamin D receptor (VDR) signaling pathway - cell viability counter screen (AID 743224); further: nearly all actives have a fitted effect of over 50% in size; further: potency means the concentration at half of the fitted maximal effect
Method in brief: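 Counter screen for cytotoxicity: VDR-bla cells at 2,000 cells/well, 16 h compound exposure, then CellTiter-Glo luminescence after the beta-lactamase measurement.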

[11] = qHTS assay to identify small molecule antagonists of the vitamin D receptor (VDR) signaling pathway - cell viability counter screen (AID 743225); further: nearly all actives have a fitted effect of over 50% in size; further: potency means the concentration at half of the fitted maximal effect
Method in brief: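 Cytotoxicity counter screen read by CellTiter-Glo luminescence (30 min, room temperature) in the same wells as the VDR-bla antagonist readout. HEK 293T VDR-UAS-bla cells had 16 h at 37C with compound and 3 nM (final) 1-alpha,25-dihydroxyvitamin D3, then 2 h with FRET substrate.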

[12] = qHTS assay to identify small molecule agonists of the NFkB signaling pathway - cell viability counter screen (AID 1159515; calls by dose curve; further: nearly all actives have a fitted effect of over 55% in size; further: potency means the concentration at half of the fitted maximal effect)
Method in brief: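 Counter screen run alongside the NFkB-bla agonist assay: ME-180 reporter cells exposed to compounds for 5 hr, then lysed with CellTiter-Glo in the same wells. Luminescence, read after 30 min, reflects viable cells.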

[13] = qHTS assay to identify small molecule agonists of the endoplasmic reticulum stress response signaling pathway (AID 1159516; active means well fitted activation curve with a large enough effect in the signal ratio in the repeat runs, not every such curve was filed as active; the % refers to the signal ratio)
Method in brief: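 For this screen, HeLa cells stably carrying beta-lactamase under the ER stress response element received test compounds, positive controls or DMSO for 5 hr at 37 C; B/G FRET substrate was then added and dual-wavelength emission recorded.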

[14] = qHTS assay to identify small molecule agonists of the endoplasmic reticulum stress response signaling pathway - cell viability counter screen (AID 1159517; calls by dose curve; further: nearly all actives have a fitted effect of over 50% in size; further: potency means the concentration at half of the fitted maximal effect)
Method in brief: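 Cytotoxicity of test compounds toward ESRE-bla HeLa cells was assessed after 5 hr exposure. The luminescent CellTiter-Glo signal was measured 30 min after reagent addition.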

[15] = qHTS assay to identify small molecule antagonists of the retinoid-related orphan receptor gamma (ROR-gamma) signaling pathway - cell viability counter screen (AID 1159520); further: nearly all actives have a fitted effect of over 50% in size; further: potency means the concentration at half of the fitted maximal effect
Method in brief: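 Tet-on ROR gamma CHO cells (1,000/well) were plated 4 hr, given compounds in DMSO for 2 hr at 37 C, then induced with 1 uM final doxycycline for 16 hr. Viability was read as ATP by CellTiter-Glo luminescence after 30 min.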

[16] = target: Nuclear receptor ROR-gamma (Homo sapiens) (UniProt P51449); assay: qHTS assay to identify small molecule antagonists of the retinoid-related orphan receptor gamma (ROR-gamma) signaling pathway (AID 1159521; further: nearly all actives have a fitted effect of over 50% in size; further: potency means the concentration at half of the fitted maximal effect)
Method in brief: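 Antagonist read-out: drop in luminescence (ONE-Glo) from an RORE-LUC reporter in CHO cells with doxycycline-inducible ROR-gamma; 2 hr compound pretreatment, 1 uM doxycycline, 16 hr incubation at 37 C.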

[17] = qHTS assay to identify small molecule agonists of the AP-1 signaling pathway - cell viability counter screen (AID 1159525; calls by dose curve; further: nearly all actives have a fitted effect of over 55% in size; further: potency means the concentration at half of the fitted maximal effect)
Method in brief: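 Each titration point was normalised to DMSO and tetra n-octyl ammonium bromide controls. The read was Cell Titer Glo luminescence after 30 min at RT, following 5 h compound exposure of ME-180 AP-1-bla cells at 37 °C.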

[18] = qHTS assay to identify small molecule agonists of the AP-1 signaling pathway (AID 1159526; calls by dose curve)
[19] = qHTS assay to identify small molecule antagonists of the peroxisome proliferator-activated receptor delta (PPARd) signaling pathway - cell viability counter screen (AID 743213); further: nearly all actives have a fitted effect of over 50% in size; further: potency means the concentration at half of the fitted maximal effect
Method in brief: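 Same-well viability: cells pre-incubated 5 h, dosed with compound plus 300 nM L165041, kept 17 h at 37 C, FRET substrate 2 h RT, then CellTiter-Glo 30 min RT and luminescence.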

Measured: Potency

CC1(C)O[C@@H]2C[C@H]3[C@@H]4CCC5=CC(=O)C=C[C@]5(C)[C@@]4(F)[C@@H](O)C[C@]3(C)[C@]2(C(=O)CO)O1
not listed: [19]
inactive: all other assays above

C=C(C)C(=O)OCC(C)O (stereo unspecified)
not listed: [4] | [6] | [19]
inactive: all other assays above

CC(=O)C(=O)O
not listed: [4] | [6] | [19]
inactive: all other assays above

CN1CCC[C@H]1c1cccnc1
not listed: [2] | [3] | [4] | [6]
inactive: all other assays above

C[C@](N)(Cc1ccc(O)c(O)c1)C(=O)O
not listed: [2] | [3] | [4] | [6]
inactive: all other assays above

CCCCC1(COC(=O)CCC(=O)O)C(=O)N(c2ccccc2)N(c2ccccc2)C1=O
not listed: [4] | [6] | [19]
inactive: all other assays above

O=C1NC(=O)C(c2ccccc2)(c2ccccc2)N1
not listed: [4] | [6] | [8] | [9] | [19]
inactive: all other assays above

CCOc1ccc(NC(C)=O)cc1
not listed: [2] | [3]
inactive: all other assays above

O=c1[nH]cc(F)c(=O)[nH]1
4.49 µM (active) and inactive: [16]
not listed: [19]
inactive: all other assays above

CN1[C@@H]2CC(OC(=O)[C@H](CO)c3ccccc3)C[C@H]1[C@@H]1O[C@@H]12 (stereo partly specified)
not listed: [4] | [6] | [19]
inactive: all other assays above

Cc1c(C(=O)O)c(O)cc2c1C(=O)c1c(O)c([C@@H]3O[C@H](CO)[C@@H](O)[C@H](O)[C@H]3O)c(O)c(O)c1C2=O
not listed: [19]
inactive: all other assays above

CCN(CC)C(=O)c1cccc(C)c1
not listed: [3] | [19]
inactive: all other assays above

CN(C)C(=O)Nc1ccc(Cl)c(Cl)c1
not listed: [4] | [6] | [8] | [9] | [19]
inactive: all other assays above

CS(=O)(=O)OCCCCOS(C)(=O)=O
not listed: [4] | [6] | [19]
inactive: all other assays above

C=CCc1ccc(O)c(OC)c1
not listed: [3] | [4] | [6] | [8] | [9] | [19]
inactive: all other assays above

CCCC[P+](CCCC)(CCCC)CCCC
not listed: [2] | [3]
inactive: all other assays above

CC(=O)Nc1c(I)c(NC(C)=O)c(I)c(C(=O)O)c1I
not listed: [2] | [3] | [4] | [6] | [8] | [9] | [10] | [11]
inactive: all other assays above

CCCCC(CC)C(=O)O (stereo unspecified)
not listed: [4] | [6] | [8] | [9] | [19]
inactive: all other assays above

O=C(O)CC(O)C(=O)O (stereo unspecified)
not listed: [2] | [3] | [4] | [6]
inactive: all other assays above

Cn1c(=O)c2c(ncn2C)n(C)c1=O
not listed: [2] | [3] | [4] | [6] | [8] | [9]
inactive: all other assays above

Cc1ncc([N+](=O)[O-])n1CCO
not listed: [4] | [6] | [8] | [9]
inactive: all other assays above

NC(=O)c1cccnc1
not listed: [19]
inactive: all other assays above

CCCCOC(=O)c1ccc(O)cc1
not listed: [19]
inactive: all other assays above

NS(=O)(=O)c1cc2c(cc1Cl)NCNS2(=O)=O
not listed: [2] | [3] | [19]
inactive: all other assays above

Nc1c2c(nc3ccccc13)CCCC2
not listed: [2] | [3] | [4] | [6] | [8] | [9] | [13]
inactive: all other assays above

O=C1OC2(c3ccccc31)c1cc(Br)c(O)c(Br)c1Oc1c2cc(Br)c(O)c1Br
not listed: [2] | [3] | [4] | [6] | [8] | [9] | [13] | [19]
inactive: all other assays above

CC(=O)CC(c1ccccc1)c1c(O)c2ccccc2oc1=O (stereo unspecified)
not listed: [2] | [3] | [4] | [6] | [19]
inactive: all other assays above

COc1ccc(CN(CCN(C)C)c2ccccn2)cc1
not listed: [3] | [4] | [6] | [8] | [9] | [18]
inactive: all other assays above

CCCCCCCCCCCCCCCC[N+](C)(C)Cc1ccccc1
inactive: [3] | [6] | [8]
active: [1] 31.9 µM and 8.86 µM and 18.8 µM | [19] 22.6 µM and 9.94 µM and 13.3 µM | [5] 25.3 µM and 22.3 µM and 13.3 µM | [7] 63.6 µM and 25 µM and 16.8 µM | [9] 63.6 µM and 49.8 µM | [10] 31.9 µM and 8.86 µM and 26.6 µM | [11] 45 µM and 17.7 µM and 21.3 µM | [12] 56.7 µM and 49.8 µM and 21.3 µM | [14] 25.3 µM and 39.6 µM | [15] 70.8 µM and 55.5 µM and 29.8 µM | [16] 56.2 µM and 27.8 µM and 13.3 µM | [17] 40.1 µM and 49.8 µM and 23.9 µM

O=C1NS(=O)(=O)c2ccccc21
not listed: [2] | [3] | [4] | [6] | [8] | [9] | [19]
inactive: all other assays above

CC1(C)S[C@@H]2[C@H](NC(=O)[C@H](N)c3ccccc3)C(=O)N2[C@H]1C(=O)O
not listed: [2] | [3] | [4] | [6] | [8] | [9] | [16] | [19]
inactive: all other assays above

Nc1ccc(S(N)(=O)=O)cc1
not listed: [2] | [3] | [4] | [6] | [8] | [9] | [16]
inactive: all other assays above
